From the supplement of paper PMC11417369
± gives the standard deviation of the averaged measurements. The full ranking holds about 25,000 sequences; the median of “ln(normalized median fluorescence intensity)” is about 10, and the highest 2% start at about 12. Only a selection was taken, and the highest values are over-represented in it overall.

The sequences below were run on PfAP2-G AP2 domain (GST-tagged) (assay: gcPBM binding intensity (ln(normalized median fluorescence intensity)); higher = stronger DNA binding).
Summary of the method: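 Binding intensity is defined as the maximum Masliner-normalised natural-log median intensity across replicate spots for either probe orientation. It was measured on an Agilent 4 × 180k array of primer-extended double-stranded 36-bp intergenic genomic probes and negative controls, to which GST-tagged P. falciparum DNA-binding domains made in E. coli were applied for 1 h in 1× PBS with 1% milk, 0.2 mg/ml BSA, 0.5% salmon testes DNA and 0.03% Triton X-100. Detection was by Alexa488 anti-GST antibody and scanning at 488 nm.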

| Sequence | gcPBM binding intensity (ln) |
| --- | --- |
| TATCTGTATATGTGTACACATATTCTTAACTCACGC [CACACA_site4255] | 11.7 ± 1 |
| ATATATATATCTAATTGTACATATTTTATAAATAAG [XGTACX_site4840] | 11 ± 0.52 |
| AAAATAACGAGTCAAACACACATATATATATATATA [CACACA_site2039] | 10.1 ± 0.25 |
| ATAATAAGAAAAAAAAAAAAAAAAAAAAAAAAAAAA [TGCATGCA_negctrl_site377] | 9.59 ± 0.58 |
| TAAGAAATAAATAGTACACACATAGACACCCACCCA [CACACA_site8429] | 11.7 ± 0.8 |
| AAAAAAAAAAAAAGTAGTACATAATATGTTCCTCCT [XGTACX_site8356] | 11.6 ± 1 |
| TGCTATAATTTATATACACACAAATATATACGCATA [CACACA_site4096] | 10 ± 0.14 |
| ATAAAAAAAAAAAAAAGTACACATATAAAAGTATTG [XGTACX_site8265] | 11.6 ± 0.91 |
| TCAATATAAATTAGTTGTACAGTTTTTTTTAATTAT [XGTACX_site6358] | 11.5 ± 0.92 |
| TATTTTTTTTTTTTTTTTTTTACCTTTCCACTCAAA [CACACA_negctrl_site1454] | 9.84 ± 0.34 |
| ATAAAAATAAACATACGTACTTACACGAATATACAT [XGTACX_site5989] | 11.1 ± 0.65 |
| TATACACATATATAAACACACAAAAAAAAAAAAAAA [CACACA_site7041] | 9.78 ± 0.53 |
| TGCACAAAGTTATGCACACACCTAAAATTAATTTTT [CACACA_site7385] | 10.05 ± 0.071 |
| CAGAAATATTAATGCTGTACGGAATACATATATTTT [XGTACX_site539] | 10.9 ± 0.6 |
| TATATATCCATGTGTACACACAAAAAAAAATAAAGT [CACACA_site7107] | 11.7 ± 0.93 |
| AAAAAATTCTGGTACTGTACACATTTTTTTAAATTT [XGTACX_site6904] | 11.7 ± 1 |
| ATGTTATATATGTATTGTACGTATTTTGTATATTAT [XGTACX_site6607] | 11.6 ± 1.1 |
| TATATCATAAAAAATTGTACATATATATATTATATA [XGTACX_site6726] | 11 ± 0.69 |
| AACATATACACGAACACACACACATATATATATATA [CACACA_site502] | 10.3 ± 0.26 |
| TCACACCTTTTTGGTTGTACTTAAATTTCTTTTTTT [XGTACX_site6438] | 11.2 ± 0.75 |
| GAAAGAATAAAATAAACATGCAAATAAAACATAAAA [TGCATGCA_site471] | 9.81 ± 0.2 |
| ATTAAATCATATGAATGTACGGATATATATATTTCC [XGTACX_site8650] | 10.7 ± 0.48 |
| AATAAAAATAATGAATGTACATATATATATACAATA [XGTACX_site3342] | 10.9 ± 0.4 |

| Sequence | gcPBM binding intensity (ln) |
| --- | --- |
| TTTATATGTATTAAGTGTACACATATAATGTATTTT [XGTACX_site16] | 11.5 ± 0.83 |
| ACAAGATGATGGAAATGTACATAAAAAGAATCATAT [XGTACX_site8682] | 11.2 ± 0.63 |
| AGCATAAACAATTTTTGAAAAAATATACACTCATAG [CACACA_negctrl_site890] | 9.935 ± 0.007 |
| TTTTTGTTTTTTTTGTGTACTTATCAAATATATATA [XGTACX_site7273] | 11.6 ± 0.83 |
| TATTGTATTTAATAAACACACAATATTAAAAATATA [CACACA_site4725] | 9.91 ± 0.16 |
| ATTTTTTTTTAATGCAAAAGGTGATGATCGGTCATA [CACACA_negctrl_site959] | 10.2 ± 0.35 |
| AGAGTATATATATATGCATGCATATCTCATATTTAT [TGCATGCA_site509] | 9.71 ± 0.13 |
| TTTTATTTATATTATACACACAAGGAAAAAAAAAAA [CACACA_site7690] | 10.2 ± 0.26 |
| ATAAATACATATAAAAGTACACACACACACATATAT [XGTACX_site1744] | 11.5 ± 0.93 |
| ATATTTATATTTTCATGTACGTATTTTTATATATAT [XGTACX_site8478] | 11.6 ± 0.96 |
| CACTTTTTTTAAATGTGTACGTATATGAAAATATCA [XGTACX_site4854] | 11.7 ± 1 |
| TCTTCATTTTTATGTGCATGTAAAATTTTTTTTTTT [TGCATGCA_site963] | 10.2 ± 0.19 |
| ATTCGGATCTATAAGTGTACACAATCTAGCGAAAAG [XGTACX_site3088] | 11.5 ± 0.83 |
| TCATATATATATATATGTACATATTTATGTATGTAT [XGTACX_site6291] | 11.1 ± 0.66 |
| TTACTTATAAATAAATATACAAAAATGTTATATATA [XGTACX_negctrl_site223] | 9.625 ± 0.078 |
| ATATTATACCCGTGTACACATTATAACCATATATAA [CACACA_site5933] | 11.7 ± 0.82 |
| AAAAGTGTATGTAGGTGTACTTTTTATTTCTTCTTT [XGTACX_site8819] | 11.6 ± 0.98 |
| TAATTTATAAATAATTGTACATAGTTTATTTAGATT [XGTACX_site4599] | 10.9 ± 0.43 |
| ACCTATTTATAATAGTGTACGTACAAATTTGTTTAC [XGTACX_site8176] | 11.7 ± 0.89 |
| AAATTACTTTCACAGTGTACTTGGAAAAAAAAAAGA [XGTACX_site1046] | 11.3 ± 0.8 |
| AATATATATAATAATTGTACAATACGTATGTTATAT [XGTACX_site8745] | 11 ± 0.54 |
| ATACATAAATTTTGTACACACAAAAAAAAAAAAGCT [CACACA_site1351] | 11.2 ± 0.87 |
| TAAAAATAATATATTTGTACATATGTGTATACATAA [XGTACX_site741] | 10.7 ± 0.38 |

| Sequence | gcPBM binding intensity (ln) |
| --- | --- |
| AATGGTTCAACGTAGTGTACGTAATAAATAATAAAT [XGTACX_site8668] | 11.8 ± 0.95 |
| CAGGGCAGGGGGAAGGGTACACATAAAAGAAAATAA [XGTACX_site172] | 11.7 ± 1.1 |
| TTACAAATAATTTGTTGTACGCTTTTTTTCTTTTTT [XGTACX_site7199] | 11.7 ± 1.1 |
| TTATTGTACTTGCTCGCATGCAATAAAAATATATTA [TGCATGCA_site580] | 11.2 ± 1.1 |
| TTATTTTATAATAAAAGTACACAAAAAAAAAAAAAA [XGTACX_site7668] | 11.4 ± 1.1 |
| AAATAAATCTTATGCACACAAATAATTAATTAAACA [CACACA_site1693] | 10.06 ± 0.014 |
| ATACATATACACATATGTACATATGAAAAGAAAAAT [XGTACX_site6445] | 11.1 ± 0.64 |
| GTTCCATATATTACATGTACATATTTTTACATTTAA [XGTACX_site660] | 11.2 ± 0.72 |
| TAAGTCGCCAAAAGGTGTACACATAATGCATTATCA [XGTACX_site8852] | 11.8 ± 0.79 |
| ACATATATATATATGTGTACATATTTATACAACAAT [XGTACX_site6660] | 11.6 ± 0.78 |
| ATATATATATATATATGTACATATACACATGTGTGC [XGTACX_site168] | 11.2 ± 0.55 |
| TATAAAAAAAAATGTGGTACATATTTCCATTTTCCA [XGTACX_site4571] | 11.3 ± 0.76 |
| AAATAATATATATACACACACACATATATATATACA [CACACA_site554] | 10.03 ± 0.028 |
| GCTAGTTTTTTTTGGCGTACAGTACCGGTTTACTTT [XGTACX_site2606] | 11.6 ± 1 |
| ATGACATGTTCTAAATGTACATTTTTTAACCCTTTT [XGTACX_site1858] | 10.8 ± 0.4 |
| AATAATACACAATTTTGTACGTATTTAAAATATATT [XGTACX_site45] | 11.3 ± 0.87 |
| TTATATATTTATAAATGTACATATAATTTTTTTATA [XGTACX_site4696] | 11.1 ± 0.67 |
| AAAGAATTTAAATATTGTACGCAATATATAAAAAAA [XGTACX_site7616] | 11.5 ± 0.92 |
| TAAACAGATATATTTTGTACATATTGTATATTTTGT [XGTACX_site713] | 10.6 ± 0.28 |
| TTCATTAATGTGTAATGTACTTGTAATATGGGATTA [XGTACX_site3903] | 11.1 ± 0.82 |
| CTTATTTCCTTTTGTAGTACCTTATAATATATATAA [XGTACX_site8873] | 11.3 ± 0.69 |
| ATGAATATAAAATATACACACTTATATATCGAATGA [CACACA_site6240] | 9.79 ± 0.13 |
| TTCCTTAATCAATATTGTACTTTTTATAAATTTAGT [XGTACX_site3678] | 11.4 ± 0.85 |

| Sequence | gcPBM binding intensity (ln) |
| --- | --- |
| TTTTTTTTTTTAAATTGTACTTATTTTATATTATAT [XGTACX_site1077] | 11.4 ± 0.9 |
| AATACAGATAATACAACACACAAGTAATATAAACCT [CACACA_site5900] | 9.975 ± 0.021 |
| CACAAAAGTAAGCACGCACACACAACATGAAATAAA [CACACA_site7938] | 10.4 ± 0.18 |
| TCTTTTTACACCTCTTACATAAAACAAAATAAGGGG [XGTACX_negctrl_site12] | 10.7 ± 0.38 |
| TATATATATATATGTTGTACTTTTAATTTAAATGTA [XGTACX_site4239] | 11.6 ± 0.94 |
| TCATATAAATACACGTGTACATATATATATTACAGT [XGTACX_site1954] | 11.5 ± 0.81 |
| TAAAAGAAATAATATACACACATATATAAAAATAAA [CACACA_site1329] | 9.87 ± 0.085 |
| ACATATTTTATTTTTTGTACACATATATTATTTTTT [XGTACX_site6528] | 11.3 ± 0.66 |
| AAGAAAAAAGGGGACAAGGCATATCTATATATACAT [TGCATGCA_negctrl_site172] | 10.7 ± 0.52 |
| TGAGTTCAACAAAGACGTACAAAACCAAAAATATAA [XGTACX_site8931] | 11.6 ± 0.93 |
| TTAAAAGATATTACATGTACATATTCAATATATGTA [XGTACX_site5895] | 11.1 ± 0.69 |
| TTTTTAATTTTTTTTAAACACACACCGTACATTCAA [CACACA_site7925] | 10.8 ± 0.61 |
| TATATATACATATACACACACACACCCATATATATA [CACACA_site2246] | 10.1 ± 0.2 |
| TTTTAATTTTGTTGTTGTACAAATAACATGTGAGGG [XGTACX_site4401] | 11.2 ± 0.83 |
| TTTATTAATTTATAGTGTACATATTAATAATATATT [XGTACX_site7949] | 11.3 ± 0.68 |
| TCTGTAGTTTTTTACAGTACTTTTAGGTAATACATA [XGTACX_site7417] | 11 ± 0.79 |
| AAAAAAAAAATTAAAAGTACAGAAAATAAATAAATA [XGTACX_site7470] | 11.4 ± 0.82 |
| TATAATTATATTTGGAGTACAAATTTTTTTTTTTTT [XGTACX_site7494] | 11.5 ± 0.9 |
| TAAAATTTAAAAAGGTGTACACTATAAATTAAAATA [XGTACX_site2081] | 11.7 ± 0.95 |
| AAATAAAATTTTTGTTGTACTTATTTTTAGTATACT [XGTACX_site4254] | 11.5 ± 0.81 |
| TTCCAAAAAATTATTACACACATATGAGCACATATA [CACACA_site4543] | 10.1 ± 0.18 |
